Measured values published in PubChem BioAssay AID489042 (NMMLSC, 2010).
Active and inactive are the calls of the source. Rule as the data show it: active = inhibition score above about 11; inactive = the rest.

experiment: yeast proliferation inhibition, dose response, BY4741, OD595, 24 h (AID 489042); details: S. cerevisiae BY4741 growth, flow cytometer event count, 7 d (AID 449753), hits give high values

For `COc1ccc2nc3ccccc3[n+]([O-])c2c1`, which inhibition score is on record?
The inhibition score was 0 (inactive).

With `CCN(CC)C(=O)CSc1nnc(-c2cccc(OC)c2)o1` as the compound, how does the inhibition score read?
The inhibition score was 0 (inactive).

For `CC(C)(C)Nc1ncnc2c1cnn2-c1ccccc1`, which inhibition score is on record?
Its inhibition score is 0 (inactive).

Which inhibition score does the source give for `C=CCOn1c(=O)c(-c2cccs2)[n+]([O-])c2ccccc21` here?
The inhibition score was 0 (inactive).

With `O=C1c2c(O)ccc(O)c2C(=O)c2c(NCCNCCO)ccc(NCCNCCO)c21` as the compound, how does the inhibition score read?
The inhibition score was 0 (inactive).

With `N#CCc1nn(-c2ccccc2)c2ncnc(N)c12` as the compound, how does the inhibition score read?
Its inhibition score is 0 (inactive).

For `O=C(Nc1ccc2nc3ccccc3nc2c1)c1ccccc1`, which inhibition score is on record?
The inhibition score was 0 (inactive).

For `O=C(CN1CCN(c2ccccn2)CC1)Nc1ccccc1F`, which inhibition score is on record?
Its inhibition score is 0 (inactive).

For `CCN(CC)C(=O)c1ccc2nc3ccccc3nc2c1`, which inhibition score is on record?
The inhibition score was 0 (inactive).

With `Cc1ccc(-c2nn(C(C)(C)C)c3ncnc(N)c23)cc1` as the compound, how does the inhibition score read?
Its inhibition score is 0 (inactive).

For `CC(=O)Nc1ccc2nc3ccccc3nc2c1`, which inhibition score is on record?
Its inhibition score is 0 (inactive).

With `Cc1cc2nc3ccc(N(C)C)cc3nc2cc1N` as the compound, how does the inhibition score read?
The inhibition score was 0 (inactive).

For `CC(C)(C)n1nc(-c2ccc(Cl)cc2)c2c(N)ncnc21`, which inhibition score is on record?
The inhibition score was 0 (inactive).

For `CSc1nnc(-c2ccc([N+](=O)[O-])cc2)o1`, which inhibition score is on record?
The inhibition score was 0 (inactive).

For `FC(F)(F)c1nc2cc3nc4ccccc4[nH]c3cc2n1`, which inhibition score is on record?
The inhibition score was 0 (inactive).

Which inhibition score does the source give for `C/C(=N\Nc1ncnc2sc(C)c(C)c12)c1ccccn1` here?
The inhibition score was 10 (inactive).

Which inhibition score does the source give for `NC(=O)CSc1nnc(-c2ccc([N+](=O)[O-])cc2)o1` here?
Its inhibition score is 0 (inactive).

Which inhibition score does the source give for `O=C(/C=C/c1ccccc1)NC(=S)NNC(=O)Cc1cccs1` here?
The inhibition score was 0 (inactive).

For `COc1ccc2cc(C3CC(c4ccco4)=NN3S(=O)(=O)c3ccccc3)c(Cl)nc2c1` (centres undefined), which inhibition score is on record?
The inhibition score was 0 (inactive).

For `Cc1cc(C)c2[nH]c3nc(SCC(=O)O)nnc3c2c1`, which inhibition score is on record?
The inhibition score was 0 (inactive).

For `CCN(CC)C(=O)c1cccc2nc3ccccc3nc12`, which inhibition score is on record?
Its inhibition score is 0 (inactive).

For `COc1ccc2nc3ccccc3nc2c1NC(=O)c1ccccc1Cl`, which inhibition score is on record?
The inhibition score was 0 (inactive).

For `c1ccc2[nH]c3cc4ncnc4cc3nc2c1`, which inhibition score is on record?
The inhibition score was 0 (inactive).

With `CC(C)OC(=O)c1ccc2nc3ccccc3nc2c1` as the compound, how does the inhibition score read?
Its inhibition score is 0 (inactive).

Which inhibition score does the source give for `CC(=O)[C@@]1(O)CCC2C3CC[C@H]4C[C@@H](O)CC[C@]4(C)C3CC[C@@]21C` (some centres undefined) here?
Its inhibition score is 0 (inactive).

Which inhibition score does the source give for `O=C(c1cccc2nc3ccccc3nc12)N1CCOCC1` here?
Its inhibition score is 0 (inactive).

Which inhibition score does the source give for `O=C(Nc1ccc2nc3ccccc3nc2c1)c1ccc(Br)cc1` here?
Its inhibition score is 0 (inactive).

With `O=C(OCc1c(F)cccc1Cl)c1cnc2ccccc2n1` as the compound, how does the inhibition score read?
The inhibition score was 0 (inactive).

For `CC(C)CSc1nnc2c3ccccc3n(C)c2n1`, which inhibition score is on record?
The inhibition score was 0 (inactive).
